# According to PubChem BioAssay (NCATS):
# Results filed as inconclusive are left out. A call without a number means that no potency is given here. Values without a mark were called inactive. Calls of active or inactive are those of the source. Calls follow the shape of the dose curve; as a rule, active = well fitted inhibition curve with a large enough effect; inconclusive = small, poorly fitted or top-dose-only effect; inactive = no such curve, though single readings can be large or run the other way.
# Tested on: Zika virus NS2B-NS3 protease (unlinked complex)
# Test: Primary screen GU Rhodamine qHTS for Zika virus inhibitors: Unlinked NS2B-NS3 protease assay (AID 1347159); also: nearly all actives have a fitted effect of over 60% in size
# Settings: Recombinant ZIKV NS2B-NS3 protease, Rhodamine110 substrate fluorescence; series mostly up to 107 µM
# Procedure, shortened: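 A qHTS format was used, with compound concentrations ranging up to 114 microM. Each compound was preincubated with 25 nM NS2B-NS3 protease, and the substrate was then added at 1.5 microM. Curves were fitted with a 4-parameter Hill model.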
# Potency is read from the fitted curve at half-maximal effect.
SMILES,Potency,"activity change, negative = inhibition"
COCc1c(O)c(C(=O)O)c(C)c2c1OC(=O)c1c(C)cc(O)c(CO)c1O2,28.2 µM (active),
C/C(=C\CO)CC/C=C(\C)C(=O)O[C@@H]1O[C@H](CO)[C@@H](O)[C@H](O)[C@H]1O,inactive,
CC1(C)C[C@H]2C=C(C=O)[C@]3(C(=O)O)C[C@]3(C)[C@H]2C1,22.4 µM (active),
COC(=O)[C@H](Cc1cccc(C(=N)N)c1)[C@@H](C)NC(=O)c1ccc(-c2cc[n+]([O-])cc2)cc1,inactive,
COc1cc([C@H]2OC[C@](O)(Cc3ccc(O[C@@H]4O[C@H](CO)[C@@H](O)[C@H](O)[C@H]4O)c(OC)c3)[C@@H]2CO)ccc1O,inactive,
C=C1C[C@H](O)[C@@H](O)[C@@]2(C)C1[C@@H](O)[C@H]1OC(=O)C3[C@@H](C)[C@@H](O)[C@H](O)C2[C@]31C (stereo partly specified),inactive,
Cc1cc(OCCN2CCOCC2)nn1-c1ccc2ccccc2c1,inactive,
C/C=C(\C)C(=O)OC[C@H]1O[C@H](O[C@H]2O[C@H](CO)[C@@H](O)[C@H](O)[C@H]2O[C@@H]2O[C@H](CO)[C@@H](O)[C@H](O)[C@H]2O)[C@H](O[C@@H]2O[C@H](CO)[C@@H](O)[C@H](O)[C@H]2O)[C@@H](O)[C@@H]1O,inactive,
CC1(C)CC[C@]2(C(=O)O[C@@H]3O[C@H](CO)[C@@H](O)[C@H](O)[C@H]3O)CC[C@]3(C)C(=CCC4[C@@]5(C)C[C@H](O)[C@H](O[C@@H]6O[C@H](C(=O)O)[C@@H](O)[C@H](O)[C@H]6O)[C@@](C)(CO)C5CC[C@]43C)C2C1 (stereo partly specified),,21.5% [at 19.1 µM]
CC(C)CC(=O)O[C@@H]1O[C@H](CO)[C@@H](O[C@H]2O[C@H](C)[C@@H](N[C@H]3C=C(CO)[C@@H](O[C@H]4O[C@H](CO)[C@@H](O[C@H]5O[C@H](CO)[C@@H](O[C@H]6O[C@H](CO)[C@@H](O)[C@H](O)[C@H]6O)[C@H](O)[C@H]5O)[C@H](O)[C@H]4O)[C@H](O)[C@H]3O)[C@H](O)[C@H]2O)[C@H](O)[C@H]1O,inactive,
O=C(O)c1cccc(CN2C(=O)/C(=C(\c3ccccc3)c3ccc(Cl)cc3)c3ccccc32)c1,1.41 µM (active),
